Reference: PubChem BioAssay AID1159580 (chemical genetic matrix, 2015)
Values joined by “and” are separate entries in the source; they are usually repeats but may differ in a detail not shown here. Equal entries are not always repeated. In all, about 5,500 compounds went through this assay and about 2,000 (36%) were called active. Another 18% or so got no clear call; they are omitted. No stated cut-off is given here; in the data, active means normalized growth mostly below about 0.91 (no sharp cut-off); inconclusive means no clear call, values can overlap the other calls; inactive means mostly above about 0.92. The list shows a part of the results.

Assay: chemical genetic growth profiling, strain panel (AID 1159580);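 further: tested at 20 µM; growth read once vehicle control cultures reached saturation at 30 °C; 1 = growth at the plate median or of vehicle wells; lower values mean less growth of the strain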
Conditions: S. cerevisiae deletion strains, growth OD

Measured: normalized growth

COc1cc(CNC(=O)CCCC/C=C/C(C)C)ccc1O
inactive: locus YAL013W, strain DEP1, active compounds read low 1.01 | locus YAL021C, strain ccr4, active compounds read low 0.971 | locus YAL026C, strain drs2, active compounds read low 0.994 | locus YAL030W, strain snc1, active compounds read low 0.987 | locus YBL061C, strain skt5, active compounds read low 0.99 | locus YBR009C, strain hhf1, active compounds read low 0.951 | locus YBR021W, strain FUR4, active compounds read low 0.978 | locus YBR023C, strain chs3, active compounds read low 0.975 | locus YBR171W, strain sec66, active compounds read low 0.979 | locus YBR229C, strain ROT2, active compounds read low 0.994 | locus YBR231C, strain swc5, active compounds read low 0.981 | locus YBR279W, strain paf1, active compounds read low 0.983 | locus YCL011C, strain gbp2, active compounds read low 0.979 | locus YCL016C, strain dcc1, active compounds read low 0.989 | locus YCL029C, strain bik1, active compounds read low 0.988 | locus YCL069W, strain vba3, active compounds read low 0.992 | locus YCR088W, strain abp1, active compounds read low 0.964 | locus YDL005C, strain med2, active compounds read low 0.965 | locus YDL035C, strain GPR1, active compounds read low 0.972 | locus YDL040C, strain nat1, active compounds read low 0.997 | locus YDL074C, strain BRE1, active compounds read low 0.979 | locus YDL101C, strain DUN1, active compounds read low 1.01 | locus YDL134C, strain PPH21, active compounds read low 1 | locus YDL185W, strain tfp1, active compounds read low 0.986 | locus YDL192W, strain arf1, active compounds read low 0.989 | locus YDR001C, strain nth1, active compounds read low 0.997 | locus YDR069C, strain doa4, active compounds read low 0.981 | locus YDR101C, strain arx1, active compounds read low 0.969 | locus YDR137W, strain rgp1, active compounds read low 0.997 | locus YDR159W, strain sac3, active compounds read low 0.999 | locus YDR162C, strain NBP2, active compounds read low 1.04 | locus YDR195W, strain ref2 0.959 | locus YDR297W, strain sur2, active compounds read low 0.973 | locus YDR318W, strain mcm21, active compounds read low 1 | locus YDR334W, strain swr1, active compounds read low 0.998 | locus YDR335W, strain msn5, active compounds read low 0.968 | locus YDR388W, active compounds read low 0.99 | locus YDR392W, strain spt3, active compounds read low 0.956 | locus YDR502C, strain sam2, active compounds read low 0.961 | locus YEL003W, strain gim4, active compounds read low 0.984 | locus YEL037C, strain rad23, active compounds read low 0.99 | locus YEL061C, strain CIN8 (second series), active compounds read low 0.983 | locus YEL061C, strain CIN8, active compounds read low 1.01 | locus YER015W, strain faa2, active compounds read low 1 | locus YER016W, strain bim1, active compounds read low 1.01 | locus YER110C, active compounds read low 0.969 | locus YER111C, strain swi4, active compounds read low 0.991 | locus YER155C, strain BEM2 (second series), active compounds read low 0.953 | locus YER155C, strain BEM2, active compounds read low 0.994 | locus YER167W, strain BCK2, active compounds read low 1.01 | locus YFR010W, strain ubp6, active compounds read low 0.973 | locus YGL078C, strain dbp3, active compounds read low 0.974 | locus YGL086W, strain mad1, active compounds read low 0.996 | locus YGL167C, strain pmr1, active compounds read low 0.988 | locus YGL173C, strain kem1, active compounds read low 0.978 | locus YGL227W, strain vid30, active compounds read low 0.975 | locus YGL240W, strain doc1, active compounds read low 0.975 | locus YGL248W, strain PDE1, active compounds read low 1.02 | locus YGL253W, strain hxk2, active compounds read low 0.987 | locus YGR135W, strain pre9, active compounds read low 0.991 | locus YGR252W, strain gcn5, active compounds read low 0.898 | locus YHR013C, strain ard1, active compounds read low 0.999 | locus YHR027C, strain rpn1, active compounds read low 0.984 | locus YHR030C, strain SLT2, active compounds read low 1.02 and 0.997 | locus YHR079C, strain IRE1 (second series), active compounds read low 1 | locus YHR079C, strain IRE1, active compounds read low 0.989 | locus YHR094C, strain hxt1, active compounds read low 0.981 | locus YHR129C, strain ARP1, active compounds read low 1.02 | locus YHR142W, strain chs7, active compounds read low 0.998 | locus YHR200W, strain rpn10, active compounds read low 1.01 | locus YIL066C, strain RNR3, active compounds read low 1.01 | locus YIL073C, strain SPO22, active compounds read low 0.972 | locus YIL125W, strain kgd1, active compounds read low 0.993 | locus YIR030C, strain dcg1, active compounds read low 0.986 | locus YJL092W, strain hpr5, active compounds read low 0.99 | locus YJL095W, strain BCK1 (second series), active compounds read low 0.986 | locus YJL095W, strain BCK1, active compounds read low 1.05 and 0.999 | locus YJL115W, strain asf1, active compounds read low 0.979 | locus YJL129C, strain trk1, active compounds read low 0.955 | locus YJL134W, strain LCB3, active compounds read low 1.01 | locus YJL154C, strain vps35, active compounds read low 0.98 | locus YJL164C, strain tpk1, active compounds read low 0.994 | locus YJL166W, strain qcr8, active compounds read low 0.973 | locus YJL168C, strain set2, active compounds read low 0.981 | locus YJL187C, strain SWE1 (second series), active compounds read low 1.01 | locus YJL187C, strain SWE1, active compounds read low 0.994
